According to PubChem BioAssay:
The source made the active and inactive calls.

Tests used:
[1] = system: XIP peptide (Xip251-270) binding; test: small-molecule binders of XIP peptide, primary screen, biochemical, small-molecule microarray, fluorescence 635/667 nm, 0.1 µg/mL protein (AID 1182); conditions: fluorescent protein binding, 635 nm, higher = more signal, called active from +8 up or from −8 down
XIP peptide (Xip251-270) = test: small-molecule binders of XIP peptide, primary screen, biochemical, small-molecule microarray, fluorescence 635/667 nm, 0.5 µg/mL protein (AID 1183); conditions: small-molecule microarray binding, fluorescence 635 nm; higher = more signal
[2] = Plasmodium falciparum growth inhibition, primary screen, strain 3D7, DAPI fluorescence, 100 nL (AID 1184);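 also: parasites grown inside human red blood cells in medium with human serum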; conditions: P. falciparum 3D7 growth, 3 d, higher = more signal
[3] = biological target: Homeobox protein Hox-A13 (Mus musculus) (UniProt Q62424); test: inhibitors of HoxA13-DNA binding, primary screen, biochemical, fluorescence polarization, labeled oligonucleotide (AID 1185); conditions: 15 min, higher = more signal, called active from +8 up or from −8 down
Chain of Homeobox protein Hox-A13 (Mus musculus) (Q62424 whole entry, looked up): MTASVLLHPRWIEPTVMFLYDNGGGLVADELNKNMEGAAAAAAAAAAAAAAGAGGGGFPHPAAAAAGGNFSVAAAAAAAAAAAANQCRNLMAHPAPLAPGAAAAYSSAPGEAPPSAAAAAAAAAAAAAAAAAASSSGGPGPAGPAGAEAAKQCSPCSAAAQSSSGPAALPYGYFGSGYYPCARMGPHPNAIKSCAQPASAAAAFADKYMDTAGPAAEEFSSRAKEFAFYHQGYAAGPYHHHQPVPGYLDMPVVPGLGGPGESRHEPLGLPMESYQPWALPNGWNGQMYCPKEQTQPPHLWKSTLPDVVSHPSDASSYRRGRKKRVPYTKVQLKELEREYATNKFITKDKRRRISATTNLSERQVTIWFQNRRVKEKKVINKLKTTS

Compound: CC(C)CON=C1C[C@@H](O)[C@@H](O)[C@@H]2[C@@H]3C(=O)N(Cc4ccccc4)C(=O)[C@@H]3CC[C@@H]12
- composite z-score [1]: -0.347 (inactive)
- composite z-score (XIP peptide (Xip251-270)): -0.229
- z-score [2]: -0.388
- z-score [3]: -0.596 (inactive)

Compound: CCOC(=O)CCN1C(=O)[C@H]2[C@H]3[C@H](O)[C@H](O)CC(=NOCc4ccccc4)[C@@H]3CC[C@H]2C1=O
- composite z-score [1]: 0.204 (inactive)
- composite z-score (XIP peptide (Xip251-270)): 0.635
- z-score [2]: 0.226
- z-score [3]: -4.34 (inactive)

Compound: COc1ccc(O[C@H]2C=C[C@@H](c3ccccc3)O[C@@H]2COC(=O)CCC(C)=NOCC[C@@H]2C=C[C@H](OC(C)=O)[C@@H](COC(C)=O)O2)cc1
- composite z-score [1]: 0.543 (inactive)
- composite z-score (XIP peptide (Xip251-270)): 0.0553
- z-score [2]: -0.703
- z-score [3]: -4.08 (inactive)

Compound: Cc1cc2c(c(=O)o1)[C@H](O)[C@H]1O[C@H]1C2=O
- composite z-score [1]: 0.326 (inactive)
- composite z-score (XIP peptide (Xip251-270)): -0.311
- z-score [2]: -0.811
- z-score [3]: -4.87 (inactive)

Compound: O=C1[C@H]2[C@H]3[C@H](O)[C@H](O)CC(=NOC[C@@H](O)COCc4ccco4)[C@H]3CC[C@H]2C(=O)N1c1cccc(Oc2ccccc2)c1
- composite z-score [1]: 0.283 (inactive)
- composite z-score (XIP peptide (Xip251-270)): 0.638
- z-score [2]: 0.499
- z-score [3]: 0.338 (inactive)

Compound: COc1ccc(O[C@H]2C=C[C@@H](c3ccccc3)O[C@@H]2COC(=O)N2CCCCC2)cc1
- composite z-score [1]: -0.275 (inactive)
- composite z-score (XIP peptide (Xip251-270)): -0.216
- z-score [2]: -0.43
- z-score [3]: -3.83 (inactive)

Compound: CO[C@@H]1COC(=O)[C@H](C)NC(=O)[C@@H](C)COC(=O)CCC[C@H]1C
- composite z-score [1]: 0.144 (inactive)
- composite z-score (XIP peptide (Xip251-270)): 0.652
- z-score [2]: -0.0339
- z-score [3]: -2.16 (inactive)

Compound: CCOC(=O)NN=C1C[C@@H](O)[C@@H](O)[C@@H]2[C@@H]3C(=O)N(C[C@@H]4CCCO4)C(=O)[C@@H]3CC[C@@H]12
- composite z-score [1]: 0.0985 (inactive)
- composite z-score (XIP peptide (Xip251-270)): -0.0422
- z-score [2]: 0.839
- z-score [3]: 0.513 (inactive)
